{"source": "PubChem BioAssay (NCATS)", "key": {"[1]": {"test": "Counterscreen for APE1 Inhibitors: Fluorescent Dye Displacement Validation Assay (AID 1707)", "outline": "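Loss of Thiazole Orange fluorescence marks promiscuous DNA binders. The dye (250 nM) is mixed with 50 nM abasic-site dsDNA in pH7.5 Tris buffer containing MgCl2, then compounds are added and emission is read once.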"}, "[2]": {"molecular_target": "Endonuclease 4 (Escherichia coli (strain K12)) (UniProt P0A6C1)", "test": "Counterscreen for APE1 Inhibitors: qHTS Validation Assay for Inhibitors of Endonuclease IV (AID 1708)", "outline": "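Enzyme (2 nM) + compound, 15 min RT; add 50 nM TAMRA/BHQ-2 THF-site dsDNA; kinetic read ex525/em598, 3 reads/60 s; activity = read 3 − read 1. Buffer Tris pH 7.5, 50 mM NaCl, 2 mM MgCl2, DTT, Tween-20.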"}, "[3]": {"test": "qHTS for differential inhibitors of proliferation of Plasmodium falciparum line 7G8 (AID 1815);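 further: potency means the concentration at half of the fitted maximal effect; parasite growth measured after three days of incubation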"}, "[4]": {"test": "qHTS for differential inhibitors of proliferation of Plasmodium falciparum line 3D7 (AID 1876); further: potency means the concentration at half of the fitted maximal effect"}, "[5]": {"test": "qHTS for differential inhibitors of proliferation of Plasmodium falciparum line D10 (AID 1877);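 further: potency means the concentration at half of the fitted maximal effect; parasites grown with compound for 72 h before DNA staining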"}, "[6]": {"test": "qHTS for differential inhibitors of proliferation of Plasmodium falciparum line Dd2 (AID 1882); further: potency means the concentration at half of the fitted maximal effect; nearly all actives have a fitted effect of over 65% in size", "details": "Potency: Plasmodium falciparum Dd2 proliferation inhibition", "outline": "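SYBR Green DNA fluorescence (ex 485, em 535 nm) after overnight lysis quantifies parasite growth; compound exposure lasted 72 h at 37 C on infected red cells at 2.5% hematocrit, 0.3% parasitemia (final). Artemisinin 0.29 uM and vehicle wells define normalization.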"}, "[7]": {"test": "qHTS for differential inhibitors of proliferation of Plasmodium falciparum line HB3 (AID 1886);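 further: potency means the concentration at half of the fitted maximal effect; parasites grown with compound for 72 h before SYBR Green readout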", "details": "Potency: Plasmodium falciparum HB3 proliferation inhibition"}, "[8]": {"molecular_target": "Ferritin light chain (Equus caballus) (UniProt P02791)", "sequence (P02791 2-175 limits assumed)": "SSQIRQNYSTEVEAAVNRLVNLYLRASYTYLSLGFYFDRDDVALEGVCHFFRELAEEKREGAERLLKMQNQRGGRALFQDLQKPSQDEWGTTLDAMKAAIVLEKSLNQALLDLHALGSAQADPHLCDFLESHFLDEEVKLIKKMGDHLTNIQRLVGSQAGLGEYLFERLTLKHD", "test": "qHTS Validation Assay for Identification of Novel General Anesthetics (AID 2323); further: series mostly up to about 77 µM", "outline": "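Apoferritin from horse spleen (10 uM) was mixed with 1-aminoanthracene at 50% saturation in PBS, then compounds were added. After 10 min at room temperature, fluorescence was read (ex 380 nm, em 535 nm) and normalized to free-probe and complex controls.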"}, "[9]": {"molecular_target": "ATP-dependent DNA helicase Q1 (Homo sapiens) (UniProt P46063)", "sequence (P46063 whole entry, looked up)": "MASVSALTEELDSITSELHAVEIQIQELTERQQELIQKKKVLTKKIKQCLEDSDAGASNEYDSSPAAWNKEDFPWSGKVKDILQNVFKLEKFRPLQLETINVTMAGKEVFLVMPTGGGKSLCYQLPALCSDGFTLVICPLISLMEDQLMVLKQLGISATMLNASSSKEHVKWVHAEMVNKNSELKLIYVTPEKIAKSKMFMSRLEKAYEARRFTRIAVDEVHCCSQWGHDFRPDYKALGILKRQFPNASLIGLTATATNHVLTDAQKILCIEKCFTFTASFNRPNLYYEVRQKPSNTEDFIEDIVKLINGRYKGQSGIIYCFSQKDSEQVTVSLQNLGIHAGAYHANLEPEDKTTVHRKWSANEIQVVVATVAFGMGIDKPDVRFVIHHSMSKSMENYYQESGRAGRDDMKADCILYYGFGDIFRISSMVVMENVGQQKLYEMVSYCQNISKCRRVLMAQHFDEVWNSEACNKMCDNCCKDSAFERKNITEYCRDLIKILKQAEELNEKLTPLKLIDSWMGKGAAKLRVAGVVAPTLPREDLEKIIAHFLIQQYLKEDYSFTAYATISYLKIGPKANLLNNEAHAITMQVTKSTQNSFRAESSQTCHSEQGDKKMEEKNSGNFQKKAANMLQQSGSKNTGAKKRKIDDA", "test": "qHTS Validation Assay for Inhibitors of RecQ-Like Dna Helicase 1 (RECQ1) (AID 2353)", "outline": "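RECQ1T1 50 nM; forked duplex (20 bp + 30-nt ss tails) 200 nM, ATP 2 mM final; pH 8.0, 2 mM MgCl2, 2.5 ug/ml poly(dI-dC); 15 min compound preincubation; discontinuous kinetic read over 2 h at RT.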"}, "[10]": {"test": "High Content Imaging Cell-Based qHTS for Inhibitors of the mTORC1 Signaling Pathway in MEF Cells (AID 2667);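 further: Tsc2-/- p53-/- MEFs stably re-expressing wild-type Tsc2 exposed 24 h; series mostly up to about 38 µM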", "outline": "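Fixed-cell imaging of phospho-S6 (Ser235/236, Alexa-488) after 24 hrs of compound treatment at 37 degree Celsius. Signal was normalized to Hoechst, and thresholds from the highest and lowest wells split cells into % active versus % non-active.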"}, "[11]": {"molecular_target": "Ubiquitin carboxyl-terminal hydrolase 2 (Homo sapiens) (UniProt O75604)", "sequence (O75604 whole entry, looked up)": "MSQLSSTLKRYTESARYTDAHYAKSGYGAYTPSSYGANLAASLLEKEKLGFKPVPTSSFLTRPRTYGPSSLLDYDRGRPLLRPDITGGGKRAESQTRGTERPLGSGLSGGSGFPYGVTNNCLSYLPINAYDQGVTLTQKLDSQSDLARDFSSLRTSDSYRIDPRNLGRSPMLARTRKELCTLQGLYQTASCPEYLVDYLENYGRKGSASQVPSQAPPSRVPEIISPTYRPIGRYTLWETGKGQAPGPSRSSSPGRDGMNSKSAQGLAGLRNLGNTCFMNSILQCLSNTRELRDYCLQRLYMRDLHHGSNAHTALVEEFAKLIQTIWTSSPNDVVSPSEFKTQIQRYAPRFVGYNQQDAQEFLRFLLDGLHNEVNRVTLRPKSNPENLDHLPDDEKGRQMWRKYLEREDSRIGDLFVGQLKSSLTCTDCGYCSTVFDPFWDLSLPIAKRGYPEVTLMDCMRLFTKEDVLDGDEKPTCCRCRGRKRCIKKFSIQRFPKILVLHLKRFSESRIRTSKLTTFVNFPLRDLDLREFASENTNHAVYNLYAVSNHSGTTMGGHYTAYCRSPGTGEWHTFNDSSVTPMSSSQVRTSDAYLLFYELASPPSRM", "test": "qHTS Validation Assay for Inhibitors of Ubiquitin-specific Protease USP2a Using CHOP2 as the Reporter (AID 463106)", "outline": "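Inhibition is expressed relative to NEM as the full-inhibition control, with concentration-response curves classed by fit quality, magnitude and activity. Enzyme (USP2 core, 10nM) meets 25nM Ub-CHOP2 after compound preincubation; readings are taken at 60min.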"}, "[12]": {"molecular_target": "DNA polymerase III PolC-type (Bacillus subtilis (strain 168)) (UniProt P13267)", "sequence (P13267 whole entry, looked up)": "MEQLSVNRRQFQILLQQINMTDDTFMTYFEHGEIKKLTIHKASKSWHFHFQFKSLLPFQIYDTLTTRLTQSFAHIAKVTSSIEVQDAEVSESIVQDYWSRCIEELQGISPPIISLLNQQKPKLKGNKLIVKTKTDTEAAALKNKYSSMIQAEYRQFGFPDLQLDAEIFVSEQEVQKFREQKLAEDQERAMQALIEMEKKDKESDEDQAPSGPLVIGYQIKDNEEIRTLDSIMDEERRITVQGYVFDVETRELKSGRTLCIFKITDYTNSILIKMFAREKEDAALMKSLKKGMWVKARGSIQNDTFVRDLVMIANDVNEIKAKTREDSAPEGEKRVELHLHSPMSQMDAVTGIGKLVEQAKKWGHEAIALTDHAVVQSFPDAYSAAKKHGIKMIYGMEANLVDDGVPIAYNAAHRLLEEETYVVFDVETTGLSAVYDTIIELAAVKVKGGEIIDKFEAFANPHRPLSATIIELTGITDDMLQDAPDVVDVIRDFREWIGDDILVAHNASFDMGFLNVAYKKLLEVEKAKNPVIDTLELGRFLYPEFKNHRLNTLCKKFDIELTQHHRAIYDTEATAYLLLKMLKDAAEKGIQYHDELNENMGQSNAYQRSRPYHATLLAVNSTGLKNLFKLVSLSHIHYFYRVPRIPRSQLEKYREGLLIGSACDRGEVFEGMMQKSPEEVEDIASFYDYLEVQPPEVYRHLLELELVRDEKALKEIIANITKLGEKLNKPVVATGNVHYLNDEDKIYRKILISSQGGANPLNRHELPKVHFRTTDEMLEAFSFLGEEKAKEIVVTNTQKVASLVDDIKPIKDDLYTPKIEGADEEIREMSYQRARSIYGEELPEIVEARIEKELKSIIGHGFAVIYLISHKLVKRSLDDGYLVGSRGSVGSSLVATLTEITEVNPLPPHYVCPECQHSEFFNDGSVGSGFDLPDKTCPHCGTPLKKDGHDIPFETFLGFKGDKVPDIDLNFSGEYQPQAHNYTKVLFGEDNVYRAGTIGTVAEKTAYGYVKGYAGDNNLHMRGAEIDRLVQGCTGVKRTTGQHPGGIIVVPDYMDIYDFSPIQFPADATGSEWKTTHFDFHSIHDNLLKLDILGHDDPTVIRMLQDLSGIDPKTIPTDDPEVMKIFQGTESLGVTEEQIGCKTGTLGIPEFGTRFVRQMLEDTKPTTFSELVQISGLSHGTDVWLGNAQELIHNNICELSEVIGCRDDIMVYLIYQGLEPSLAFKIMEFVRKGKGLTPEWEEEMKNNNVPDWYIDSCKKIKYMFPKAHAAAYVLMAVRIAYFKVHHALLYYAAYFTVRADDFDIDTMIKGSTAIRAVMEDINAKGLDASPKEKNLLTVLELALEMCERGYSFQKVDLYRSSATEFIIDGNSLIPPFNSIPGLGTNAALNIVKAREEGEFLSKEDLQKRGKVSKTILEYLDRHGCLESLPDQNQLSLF", "test": "qHTS Validation Assay for the Inhibitors of DNA Replication in Gram-Positive Bacteria (AID 485295);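 further: reconstituted holoenzyme with PolC plus beta clamp SSB and primase; PicoGreen fluorescence of double-stranded DNA made on primed circular M13 template; series mostly up to about 57 µM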", "outline": "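Primed replication of single-stranded M13Gori by a four-protein B. subtilis holoenzyme is measured at room temperature. Double-stranded product is quantified by PicoGreen fluorescence after an EDTA stop; inhibition is scaled between DMSO and EDTA controls.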"}, "[13]": {"molecular_target": "Tumor susceptibility gene 101 protein (Homo sapiens) (UniProt Q99816)", "sequence (Q99816 whole entry, looked up, the tested form may be a part)": "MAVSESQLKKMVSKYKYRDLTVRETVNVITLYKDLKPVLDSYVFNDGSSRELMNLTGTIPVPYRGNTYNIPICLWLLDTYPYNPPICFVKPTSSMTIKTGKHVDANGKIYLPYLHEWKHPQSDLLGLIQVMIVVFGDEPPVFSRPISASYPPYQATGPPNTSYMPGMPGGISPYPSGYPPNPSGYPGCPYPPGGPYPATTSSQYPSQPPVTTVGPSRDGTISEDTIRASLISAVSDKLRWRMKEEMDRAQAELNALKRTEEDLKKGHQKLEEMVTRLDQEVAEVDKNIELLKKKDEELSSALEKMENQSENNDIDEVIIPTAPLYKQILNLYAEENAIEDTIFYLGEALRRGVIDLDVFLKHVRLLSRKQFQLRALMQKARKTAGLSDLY", "test": "qHTS Validation Assay for Iinhibitors of HIV-1 Budding by Blocking the Interaction of PTAP/TSG101 (AID 485342; calls by dose curve)", "outline": "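Fluorescence anisotropy measured PTAP-Tsg101 interaction. Final concentrations were 10 uM protein domain and 50 nM labeled peptide, equilibrated 20 min at room temperature.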"}, "[14]": {"molecular_target": "Beta-2 adrenergic receptor (Homo sapiens) (UniProt P07550)", "sequence (P07550 whole entry, looked up)": "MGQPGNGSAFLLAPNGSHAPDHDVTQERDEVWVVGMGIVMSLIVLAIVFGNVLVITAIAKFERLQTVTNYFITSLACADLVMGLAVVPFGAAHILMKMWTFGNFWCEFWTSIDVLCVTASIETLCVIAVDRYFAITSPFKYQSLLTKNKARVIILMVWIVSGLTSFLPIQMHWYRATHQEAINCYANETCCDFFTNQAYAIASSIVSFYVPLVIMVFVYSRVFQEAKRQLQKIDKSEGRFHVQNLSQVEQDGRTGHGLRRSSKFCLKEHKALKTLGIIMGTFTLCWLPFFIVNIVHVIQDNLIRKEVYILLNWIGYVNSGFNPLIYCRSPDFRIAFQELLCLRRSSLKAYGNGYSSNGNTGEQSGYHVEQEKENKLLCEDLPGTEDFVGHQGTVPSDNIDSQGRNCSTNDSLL", "test": "qHTS validation assay of beta-arrestin-biased ligands of beta2-adrenergic receptor (AID 485366)", "outline": "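Screening used a titration range of up to 46 microM in a beta-arrestin recruitment Tango luciferase assay. Cells in 1% FBS medium were treated 18 hr at 37 degrees C, and luminescence was normalized to %Activity.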"}, "[15]": {"test": "Quantitative high throughput screen for delayed death inhibitors of the malarial parasite plastid, 96 hour incubation (AID 488745); further: potency means the concentration at half of the fitted maximal effect; nearly all actives have a fitted effect of over 70% in size", "outline": "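Readout is firefly luciferase luminescence from an integrated reporter in P. falciparum; lower signal marks inhibited growth. Cultures at 2% hematocrit and 0.1% parasitemia were treated with compound across two generations (96 h, 37 C, 5% CO2).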"}, "[16]": {"molecular_target": "Thioredoxin reductase 1, cytoplasmic (Rattus norvegicus) (UniProt O89049)", "sequence (O89049 whole entry, looked up)": "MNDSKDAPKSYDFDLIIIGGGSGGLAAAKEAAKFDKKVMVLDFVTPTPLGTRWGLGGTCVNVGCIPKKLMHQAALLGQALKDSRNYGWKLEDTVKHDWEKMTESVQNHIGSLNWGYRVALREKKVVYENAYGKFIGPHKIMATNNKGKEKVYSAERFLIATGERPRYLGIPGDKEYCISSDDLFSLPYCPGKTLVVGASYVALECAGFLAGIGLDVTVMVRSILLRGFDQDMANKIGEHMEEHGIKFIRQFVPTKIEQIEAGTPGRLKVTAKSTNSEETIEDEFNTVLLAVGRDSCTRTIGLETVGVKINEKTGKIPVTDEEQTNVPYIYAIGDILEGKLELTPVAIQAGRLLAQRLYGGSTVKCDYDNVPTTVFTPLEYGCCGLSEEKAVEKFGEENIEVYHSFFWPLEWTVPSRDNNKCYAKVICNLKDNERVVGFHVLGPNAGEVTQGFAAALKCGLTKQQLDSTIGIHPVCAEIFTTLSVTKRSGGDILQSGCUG", "test": "qHTS Assay for Substrates of Mammalian Selenoprotein Thioredoxin Reductase 1 (TrxR1) (AID 488772);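 further: series mostly up to about 57 µM; a drop in NADPH fluorescence below the no-compound background marks a TrxR1 substrate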", "outline": "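In this dual-purpose format, potential substrates are identified from the first fluorescence read after selenite addition, not from the 8-minute delta. Rat enzyme is preincubated with NADPH and then with compound at ~22 deg C.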"}, "[17]": {"molecular_target": "Thioredoxin reductase 1, cytoplasmic (Rattus norvegicus) (UniProt O89049)", "test": "qHTS Assay for Inhibitors of Mammalian Selenoprotein Thioredoxin Reductase 1 (TrxR1) (AID 488773); further: potency means the concentration at half of the fitted maximal effect; nearly all actives have a fitted effect of over 40% in size", "details": "Potency: inhibition", "outline": "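Inhibition is scored from the loss of NADPH fluorescence between first and last reads of an 8-min kinetic run. Selenite (400 uM) was the substrate, added after 15 min compound preincubation at room temperature.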"}, "[18]": {"molecular_target": "Flap endonuclease 1 (Homo sapiens) (UniProt P39748)", "test": "qHTS Validation Assay for the Inhibitors of Human Flap endonuclease 1 (FEN1) (AID 488816)", "outline": "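Steps: add FEN1 (10 nM reagent) or buffer only; pin compounds; hold 15 min at room temperature; start with substrate, 50 nM final; read at 0 and 15 min; correct, normalize and fit a four-parameter Hill curve.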"}, "[19]": {"molecular_target": "M-phase phosphoprotein 8 (Homo sapiens) (UniProt Q99549)", "sequence (Q99549 whole entry, looked up)": "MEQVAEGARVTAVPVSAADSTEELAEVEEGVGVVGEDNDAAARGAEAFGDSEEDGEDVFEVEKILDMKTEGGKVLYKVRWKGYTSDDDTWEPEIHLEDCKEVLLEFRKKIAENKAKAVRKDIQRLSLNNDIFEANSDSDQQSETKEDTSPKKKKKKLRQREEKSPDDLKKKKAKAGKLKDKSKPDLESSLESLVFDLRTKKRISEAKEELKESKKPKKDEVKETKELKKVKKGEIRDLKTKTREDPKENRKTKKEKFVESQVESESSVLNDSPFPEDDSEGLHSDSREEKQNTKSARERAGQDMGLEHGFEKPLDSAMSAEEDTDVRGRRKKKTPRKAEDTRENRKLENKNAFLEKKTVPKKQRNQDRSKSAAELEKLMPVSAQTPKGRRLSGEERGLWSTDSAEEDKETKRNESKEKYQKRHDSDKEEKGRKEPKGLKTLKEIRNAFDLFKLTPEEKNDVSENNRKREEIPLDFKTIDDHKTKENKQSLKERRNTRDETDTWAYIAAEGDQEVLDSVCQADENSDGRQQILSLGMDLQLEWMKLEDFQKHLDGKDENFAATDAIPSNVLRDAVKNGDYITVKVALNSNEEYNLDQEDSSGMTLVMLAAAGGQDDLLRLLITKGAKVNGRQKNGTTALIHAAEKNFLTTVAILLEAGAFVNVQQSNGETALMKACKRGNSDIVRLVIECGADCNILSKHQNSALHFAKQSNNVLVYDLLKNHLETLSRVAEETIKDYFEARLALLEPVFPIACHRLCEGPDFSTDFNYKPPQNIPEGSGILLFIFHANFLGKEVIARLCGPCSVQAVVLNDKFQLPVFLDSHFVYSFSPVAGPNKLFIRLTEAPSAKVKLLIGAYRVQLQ", "test": "qHTS Validation Assay for Inhibitors for MPP8 Chromodomain Interactions with Methylated Histone Tails (AID 488949);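 further: AlphaScreen signal from MPP8 chromodomain bound to biotinylated H3K9me3 peptide; top concentration of the series differs between compounds; nearly all actives have a fitted effect of over 55% in size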", "outline": "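Disruption of the preformed MPP8–trimethyl-H3K9 peptide complex (both 50 nM, 30 min, RT) is measured after 30 min compound exposure, using AlphaScreen proximity beads; aurintricarboxylic acid titration serves as plate control.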"}, "[20]": {"molecular_target": "Methanococcus maripaludis chaperonin (MmCpn) (UniProt Q6LX38)", "test": "High-Throughput Screening for Modulators of Cytosolic Chaperonin Activity: MmCpn Primary Screen (AID 488978)", "outline": "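Measures ATPase turnover of the M. maripaludis chaperonin (50 nM final) against 30 uM ATP over 10 min at 37C, with compound added 5 min beforehand at room temperature. ADP is quantified by HTRF immunodetection.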"}}, "note": "Inconclusive results are not listed. Entries that show only a call come without a potency. Activity calls are given as the source filed them. Unless noted, the call rests on the fitted dose curve; in most records, active means well fitted curve in the direction sought with a large enough effect; inconclusive means small, poorly fitted or top-dose-only effect, or another doubt; inactive means no such curve, though single readings can be large; an effect the other way counts as inactive or inconclusive."}
{"smiles": "S=C(Nc1ccccc1)Nc1nccs1", "values": [{"measurement": "Potency", "setting": "[1]", "value": "inactive"}, {"measurement": "Potency", "setting": "[2]", "value": "inactive"}, {"measurement": "Potency", "setting": "[3]", "value": "3.55 µM (active)"}, {"measurement": "Potency", "setting": "[4]", "value": "7.94 µM (active)"}, {"measurement": "Potency", "setting": "[5]", "value": "12.6 µM (active)"}, {"measurement": "Potency", "setting": "[6]", "value": "11.2 µM (active)"}, {"measurement": "Potency", "setting": "[7]", "value": "8.91 µM (active)"}, {"measurement": "outcome", "setting": "[8]", "value": "inactive"}, {"measurement": "Potency", "setting": "[9]", "value": "inactive"}, {"measurement": "Potency", "setting": "[10]", "value": "inactive"}, {"measurement": "Potency", "setting": "[11]", "value": "inactive"}, {"measurement": "Potency", "setting": "[12]", "value": "inactive"}, {"measurement": "outcome", "setting": "[13]", "value": "inactive"}, {"measurement": "outcome", "setting": "[14]", "value": "inactive"}, {"measurement": "Potency", "setting": "[15]", "value": "9.28 µM (active)"}, {"measurement": "outcome", "setting": "[16]", "value": "inactive"}, {"measurement": "Potency", "setting": "[17]", "value": "5.97 µM (active)"}, {"measurement": "Potency", "setting": "[18]", "value": "inactive"}, {"measurement": "Potency", "setting": "[19]", "value": "inactive"}, {"measurement": "outcome", "setting": "[20]", "value": "inactive"}]}
